Here are results for five compounds from the supplement of paper PMC6897291.

This assay concerns U-2932. Put plainly: growth inhibition by drug alone (1 - RLU/untreated control) (fraction); higher = stronger inhibition. The following applies: 177Lu-lilotomab satetraxetan 0 ug/ml. The procedure: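 U-2932 ABC-DLBCL cells were pretreated or not for 18 h with 1 ug/ml 177Lu-lilotomab satetraxetan (600 MBq/mg), washed and seeded (3000 cells/well) on 384-well plates pre-printed with the Selleck Cambridge Cancer Compound library. Viability was read by RealTime-Glo luminescence on days 3-6 after seeding. Effect = 1 - RLU/mean RLU of the 48 untreated no-drug control wells per plate; Bliss score = (M-E)/(1-Fa), with E the expected Bliss-additive effect.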

For `N.N.[Cl][Pt][Cl]` [Cisplatin], the “growth inhibition by drug alone” value runs as follows: (10 nM, time (day): 3) 0.0383; (10 nM, time (day): 4) 0.00908; (10 nM, time (day): 5) -0.0126; (10 nM, time (day): 6) 0.00453; (1000 nM, time (day): 3) -0.0314; (1000 nM, time (day): 4) -0.0428. The “growth inhibition by drug alone” value reads like this: (1000 nM, time (day): 5) -0.0416; (1000 nM, time (day): 6) 0.0312.
`C[C@]12CCC(=O)C(O)=C1CC[C@@H]1[C@@H]2CC[C@]2(C)C(=O)CC[C@@H]12` [Formestane]: the “growth inhibition by drug alone” value was -0.0202 (10 nM, time (day): 3); -0.0416 (10 nM, time (day): 4); -0.00849 (10 nM, time (day): 5); 0.0511 (10 nM, time (day): 6); -0.0617 (1000 nM, time (day): 3); -0.0526 (1000 nM, time (day): 4). The “growth inhibition by drug alone” value is -0.0433 (1000 nM, time (day): 5) and 0.0231 (1000 nM, time (day): 6).
As to `C=C1C[C@@H]2[C@H](CC[C@]3(C)C(=O)CC[C@@H]23)[C@@]2(C)C=CC(=O)C=C12` [Exemestane], the “growth inhibition by drug alone” value reads like this: (10 nM, time (day): 3) 0.0753; (10 nM, time (day): 4) 0.00319; (10 nM, time (day): 5) -0.0809; (10 nM, time (day): 6) -0.0708; (1000 nM, time (day): 3) -0.0344; (1000 nM, time (day): 4) -0.0359. In addition, the “growth inhibition by drug alone” value runs as follows: (1000 nM, time (day): 5) -0.1; (1000 nM, time (day): 6) 0.0186.
`O=P1(N(CCCl)CCCl)NCCCO1` (stereo not given) [Cyclophosphamide monohydrate]: the “growth inhibition by drug alone” value reads like this: (10 nM, time (day): 3) -0.0368; (10 nM, time (day): 4) -0.0191; (10 nM, time (day): 5) -0.0185; (10 nM, time (day): 6) 0.00793; (1000 nM, time (day): 3) -0.0419; (1000 nM, time (day): 4) -0.0135. Besides, the “growth inhibition by drug alone” value was -0.0461 (1000 nM, time (day): 5) and -0.0745 (1000 nM, time (day): 6).
Consider `CCC1(c2ccc(N)cc2)CCC(=O)NC1=O` (stereo not given) [Aminoglutethimide (Cytadren)], for which the “growth inhibition by drug alone” value is, setting by setting: (10 nM, time (day): 3) 0.0306; (10 nM, time (day): 4) -0.0299; (10 nM, time (day): 5) -0.152; (10 nM, time (day): 6) -0.107; (1000 nM, time (day): 3) -0.0187; (1000 nM, time (day): 4) -0.0577. Moreover, the “growth inhibition by drug alone” value (1000 nM, time (day): 5) is -0.161 and the “growth inhibition by drug alone” value (1000 nM, time (day): 6) was -0.122.
